Laboratory results reported in PubChem BioAssay (NCI).
About 83,000 compounds went through this panel and 20% of them were active in at least one assay; those are over-represented in the sample as a whole.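 Assay: single dose, 48 h. Readout: percent growth (0 = no net growth; negative = cell death). Active: <10.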 Calls of active or inactive are those of the source.

Assays:
Test in all cases: NCI-60 one-dose screen, 48 h (100 = growth as untreated, 0 = no growth, -100 = all killed)
Settings in all cases: 10 µM unless noted
DU-145 prostate = test system: DU-145 prostate
K-562 leukemia = test system: K-562 leukemia
MALME-3M melanoma = test system: MALME-3M melanoma
MDA-MB-231 breast = test system: MDA-MB-231 breast
RXF 393 renal = test system: RXF 393 renal
SF-268 CNS = test system: SF-268 CNS
SF-295 CNS = test system: SF-295 CNS
SF-539 CNS = test system: SF-539 CNS
UACC-257 melanoma = test system: UACC-257 melanoma
M14 melanoma = test system: M14 melanoma

Measured: growth

CCCCNC(=S)Nc1ccc(OCc2nc3ccccc3[nH]2)cc1
inactive: DU-145 prostate 58.9% | K-562 leukemia 28.6% | MALME-3M melanoma 77.5% | MDA-MB-231 breast 65.2% | RXF 393 renal 99.5% | SF-268 CNS 44.2% | SF-295 CNS 53.7% | SF-539 CNS 56.2% | UACC-257 melanoma 83.5% | M14 melanoma 55.1%

CC(=O)OCC1OC(OC2C(COC(C)=O)OC(n3cc(COc4ccc5ccc(=O)oc5c4)nn3)C(OC(C)=O)C2OC(C)=O)C(OC(C)=O)C(OC(C)=O)C1OC(C)=O (stereo not given)
inactive: DU-145 prostate 108% | K-562 leukemia 92.1% | MALME-3M melanoma 101% | MDA-MB-231 breast 101% | RXF 393 renal 90.5% | SF-268 CNS 91.8% | SF-295 CNS 113% | SF-539 CNS 100% | UACC-257 melanoma 112% | M14 melanoma 107%

O=C(COc1ccc(NC(=O)Nc2ccccc2)cc1)N=Nc1c(O)[nH]c2ccc([N+](=O)[O-])cc12
inactive: DU-145 prostate 33.9% | K-562 leukemia 10.5% | RXF 393 renal 33.5% | SF-268 CNS 46.7% | SF-295 CNS 70.3% | UACC-257 melanoma 27.3%
active: MALME-3M melanoma -62.7% | MDA-MB-231 breast -42.3% | SF-539 CNS -70.5% | M14 melanoma 8.59%

O=C(Cn1c(/C=C/c2ccccc2)nc2ccccc2c1=O)Nc1ccccc1
active: RXF 393 renal 8.81%
inactive: DU-145 prostate 74.8% | K-562 leukemia 93.2% | MALME-3M melanoma 69.9% | MDA-MB-231 breast 24.8% | SF-268 CNS 91.4% | SF-295 CNS 70.7% | SF-539 CNS 70.2% | UACC-257 melanoma 104% | M14 melanoma 102%

CCN(CC)CCOc1ccc(Nc2ncc3cc(-c4ccc(O)c(C#N)c4)c(=O)n(C)c3n2)cc1
inactive: DU-145 prostate 84.6% | MDA-MB-231 breast 11.9% | RXF 393 renal 22.3% | SF-268 CNS 77.1% | SF-295 CNS 90.8% | SF-539 CNS 62.2% | UACC-257 melanoma 101% | M14 melanoma 70.4%
active: K-562 leukemia -47.5% | MALME-3M melanoma -95.5%

O=C1/C(=C/C2=Cc3ccccc3OC2)SC(=S)N1c1ccccc1F
inactive: DU-145 prostate 108% | K-562 leukemia 92.4% | MALME-3M melanoma 96.2% | MDA-MB-231 breast 97.2% | RXF 393 renal 109% | SF-268 CNS 122% | SF-295 CNS 96.9% | SF-539 CNS 97.6% | UACC-257 melanoma 107% | M14 melanoma 93.3%

CC(=O)Nc1cccc(-c2nc3cc(-c4ccc(O)cc4)ccc3n2C)c1
active: MALME-3M melanoma -4.44% | UACC-257 melanoma -3.29%
inactive: DU-145 prostate 56.5% | K-562 leukemia 35.4% | MDA-MB-231 breast 49.1% | RXF 393 renal 81.3% | SF-268 CNS 42.8% | SF-295 CNS 26% | SF-539 CNS 57.2% | M14 melanoma 24.5%

COc1ccc2c(c1)c(-c1cc3nc(-c4cn(C)c5ncc(Br)cc45)cc(N)n3n1)cn2C
inactive: DU-145 prostate 26% | SF-268 CNS 12.4%
active: K-562 leukemia -33.5% | MALME-3M melanoma -88.4% | MDA-MB-231 breast -73% | RXF 393 renal -72.9% | SF-295 CNS -67.2% | SF-539 CNS -87.6% | UACC-257 melanoma -74.3% | M14 melanoma -74.4%

CCS(=O)(=O)N1CCCC(C(=O)Nc2nc3ccc(NC(=O)c4ccc(F)c(OC)c4F)cc3s2)C1 (stereo not given)
inactive: DU-145 prostate 77.2% | K-562 leukemia 38.6% | MALME-3M melanoma 67.9% | MDA-MB-231 breast 81.7% | RXF 393 renal 26.9% | SF-268 CNS 68.5% | SF-295 CNS 48.8% | SF-539 CNS 57.6% | UACC-257 melanoma 37.4% | M14 melanoma 78.5%

C=C1CCC2C3(C)COC(c4ccc(F)cc4)OC3CCC2(C)C1C/C=C1/C(=O)OCC1O (stereo not given)
inactive: K-562 leukemia 11.9% | SF-268 CNS 39.7%
active: DU-145 prostate -41.4% | MALME-3M melanoma -71.9% | MDA-MB-231 breast -45.2% | RXF 393 renal -69.7% | SF-295 CNS -8.06% | SF-539 CNS -85.5% | UACC-257 melanoma -62.6% | M14 melanoma -68.1%

Nc1nc(C(F)(F)F)cs1
inactive: DU-145 prostate 109% | K-562 leukemia 99.9% | MALME-3M melanoma 103% | MDA-MB-231 breast 117% | RXF 393 renal 112% | SF-268 CNS 99.3% | SF-295 CNS 103% | SF-539 CNS 106% | UACC-257 melanoma 104% | M14 melanoma 108%

COc1ccc2c(c1)c(-c1cc3nc(-c4cn(C)c5ncccc45)cc(N)n3n1)cn2C
active: DU-145 prostate -27.2% | K-562 leukemia -31.2% | MALME-3M melanoma -95.3% | MDA-MB-231 breast -82.8% | RXF 393 renal -77.3% | SF-295 CNS -79.4% | SF-539 CNS -95.8% | UACC-257 melanoma -78.7% | M14 melanoma -84.3%
inactive: SF-268 CNS 11.9%

COc1ccc(NC(=O)Cn2c(O)c(N=Nc3ccc(S(N)(=O)=O)cc3)c3ccccc32)cc1
inactive: DU-145 prostate 82.4% | K-562 leukemia 40.8% | MALME-3M melanoma 29.8% | RXF 393 renal 82.7% | SF-268 CNS 69.1% | SF-295 CNS 22.1% | SF-539 CNS 23.4% | UACC-257 melanoma 67% | M14 melanoma 27.4%
active: MDA-MB-231 breast -22.1%

Cn1cc(-c2cc(N)n3nc(-c4c[nH]c5ccccc45)cc3n2)c2cc(Br)cnc21
active: DU-145 prostate 5.95% | K-562 leukemia -23.9% | MALME-3M melanoma -83.9% | MDA-MB-231 breast -83.4% | RXF 393 renal -76.3% | SF-268 CNS 0.392% | SF-295 CNS -71.6% | SF-539 CNS -93.5% | UACC-257 melanoma -78.9% | M14 melanoma -71%

COc1c(F)ccc(C(=O)Nc2ccc3nc(NC(=O)C4CCCN(S(=O)(=O)c5ccc(Br)c(F)c5)C4)sc3c2)c1F (stereo not given)
active: RXF 393 renal -1.15%
inactive: DU-145 prostate 102% | K-562 leukemia 62.5% | MALME-3M melanoma 95.6% | MDA-MB-231 breast 83.5% | SF-268 CNS 96.7% | SF-295 CNS 72.5% | SF-539 CNS 64.5% | UACC-257 melanoma 80.7% | M14 melanoma 80.7%

COc1cc2nc(SCc3ccccc3)n(-c3ccc(Cl)cc3)c(=O)c2cc1OC
inactive: UACC-257 melanoma 38.3% | M14 melanoma 20.1%
active: DU-145 prostate -10% | K-562 leukemia 2.35% | MALME-3M melanoma -40.8% | MDA-MB-231 breast -6.51% | RXF 393 renal -38.8% | SF-268 CNS -12.9% | SF-295 CNS -59.9% | SF-539 CNS -83.6%

COc1ccc(/C=C2\C(=N)N=C(SCc3nc4ccccc4[nH]3)NC2=O)cc1
inactive: DU-145 prostate 115% | K-562 leukemia 112% | MALME-3M melanoma 102% | MDA-MB-231 breast 105% | RXF 393 renal 122% | SF-268 CNS 109% | SF-295 CNS 103% | SF-539 CNS 103% | UACC-257 melanoma 108% | M14 melanoma 112%

NS(=O)(=O)c1ccc(NNC(=O)CCC(=O)c2ccccc2)cc1
inactive: DU-145 prostate 114% | K-562 leukemia 71.6% | MALME-3M melanoma 107% | MDA-MB-231 breast 99.3% | RXF 393 renal 119% | SF-268 CNS 95.8% | SF-295 CNS 99.4% | SF-539 CNS 103% | UACC-257 melanoma 103% | M14 melanoma 104%

CCC(C)(C)c1ccc(OCCCCN2CCN(c3ccncc3)CC2)cc1
active: K-562 leukemia -1.88% | MALME-3M melanoma -85% | MDA-MB-231 breast -30.9% | RXF 393 renal -7.66% | SF-295 CNS -35.6% | SF-539 CNS -36% | M14 melanoma -56.6%
inactive: DU-145 prostate 60.8% | SF-268 CNS 66.7% | UACC-257 melanoma 37.5%

COc1ccc(-c2ccnc(SCc3cc4ccccc4[nH]c3=O)n2)cc1
inactive: DU-145 prostate 81.2% | K-562 leukemia 11.1% | MALME-3M melanoma 65.9% | MDA-MB-231 breast 59.1% | RXF 393 renal 40.2% | SF-268 CNS 87.7% | SF-295 CNS 50.3% | SF-539 CNS 50% | UACC-257 melanoma 79.5% | M14 melanoma 44.8%

Cc1cc2c(cc1Cl)C(=O)/C(=C/c1ccccc1)O2
inactive: SF-268 CNS 64% | SF-295 CNS 24.9% | UACC-257 melanoma 36.1% | M14 melanoma 30.9%
active: DU-145 prostate -94.3% | K-562 leukemia 9.17% | MALME-3M melanoma -46.8% | MDA-MB-231 breast -36.5% | RXF 393 renal -33.9% | SF-539 CNS -98.5%

CC(C)c1sc(NC(=O)c2cc(NC(=O)c3cc(NC(=O)c4nccn4C)cn3C)cn2C)nc1C(=O)NCCCN(C)C
inactive: DU-145 prostate 91.7% | K-562 leukemia 30.8% | MALME-3M melanoma 65% | MDA-MB-231 breast 85.5% | RXF 393 renal 76.6% | SF-268 CNS 57.9% | SF-295 CNS 100% | SF-539 CNS 76.9% | UACC-257 melanoma 82.3% | M14 melanoma 94.3%

Cc1cc2nc3c4ccccc4n(CCNCCN(C)C)c3nc2cc1C
inactive: DU-145 prostate 17.2% | SF-268 CNS 42.5% | SF-295 CNS 20.2%
active: K-562 leukemia 0.435% | MALME-3M melanoma -96.6% | MDA-MB-231 breast 1.93% | RXF 393 renal -34.7% | SF-539 CNS -79.8% | UACC-257 melanoma -72.8% | M14 melanoma -79.9%

COC(OC)C1=C(C)OC(N)=C(C#N)C12C(=O)Nc1ccccc12 (stereo not given)
inactive: DU-145 prostate 105% | K-562 leukemia 82% | MALME-3M melanoma 87.2% | MDA-MB-231 breast 102% | RXF 393 renal 109% | SF-268 CNS 104% | SF-295 CNS 138% | SF-539 CNS 100% | UACC-257 melanoma 100% | M14 melanoma 94.9%
